From PubChem BioAssay
“And” between values parts separate entries of the source, which are not always exact repeats. Equal entries are not always repeated. Results filed as inconclusive are left out. Some structures have more than one record in an assay (separate samples or runs), and their calls can disagree. The source made the active and inactive calls. Unless noted, no rule for the calls is given here.

Experiments:
[1] = kinase inhibitors against Plasmodium liver-stage infection, cell-based, known kinase inhibitor set, luminescence, hepatoma host viability (AID 624392); details: Plasmodium liver stage in hepatoma cells, luciferase luminescence, concentration not given here; liver cell % of control: measured here: host liver cell viability; parasite % of control: stronger effect = lower value;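 also: infected cells incubated roughly two days before readout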
[2] = modulators of glucocorticoid suppression of NF-kB, cell-based, luciferase, IL-1B stimulus, dexamethasone (AID 624486); details: NF-kB luciferase reporter, IL-1B + dexamethasone, luminescence; percent of negative control (+Dex): actives lie on both sides, concentration not given here; z-score: measured here: IL-1B alone, no Dex;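 as to percent of negative control (+Dex): 100% = mean signal of vehicle control wells on the plate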
[3] = kinase inhibitors altering Pseudomonas killing of worms, whole organism (AID 651566);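 also: tested at 14 µM; sign flipped so higher z means a lower ratio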; details: C. elegans killed by P. aeruginosa, survival ratio
[4] = activators of macrophage pro-inflammatory response, cell-based, murine, luminescence (AID 652131); details: murine macrophage pro-inflammatory reporter, stronger effect = higher value
[5] = target: Cellular tumor antigen p53 (Homo sapiens) (UniProt P04637); assay: kinase inhibitors altering GFP-p53 stability in HPV16-positive cells, imaging, known kinase inhibitor set, EGFP/DsRed ratio (AID 1053116); details: stronger effect = higher value; EGFP object count: measured here: GFP-p53 positive objects count;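 also: cells exposed to compounds for 24 h at 37 °C before reading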
Chain of Cellular tumor antigen p53 (Homo sapiens) (P04637 whole entry, looked up): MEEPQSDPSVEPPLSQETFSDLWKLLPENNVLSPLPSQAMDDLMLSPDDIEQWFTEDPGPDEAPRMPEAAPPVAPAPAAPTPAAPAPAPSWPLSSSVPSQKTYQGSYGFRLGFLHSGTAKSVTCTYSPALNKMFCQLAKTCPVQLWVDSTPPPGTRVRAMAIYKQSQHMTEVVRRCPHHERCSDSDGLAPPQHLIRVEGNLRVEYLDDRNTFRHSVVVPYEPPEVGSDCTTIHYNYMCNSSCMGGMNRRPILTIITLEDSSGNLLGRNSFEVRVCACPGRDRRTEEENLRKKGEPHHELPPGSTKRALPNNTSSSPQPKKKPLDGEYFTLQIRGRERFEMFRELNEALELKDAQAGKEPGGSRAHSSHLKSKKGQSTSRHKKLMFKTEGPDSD

[6] = IRF3 reporter activation in THP-1 macrophages, cell-based, PMA-stimulated THP-1, luminescence (AID 1053176); details: PMA-differentiated THP-1, IRF3 reporter luminescence; stronger effect = higher value
[7] = survival rescue of mitochondrial mutant cells in low glucose, primary screen, MELAS cybrids, Rieske KO mouse fibroblasts, CellTiter-Glo (AID 1508586;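 active = mean z-score across replicates of 1.96 or higher in either the MELAS or the Rieske mutant cell line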;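 also: z relative to plate mean and SD of compound and empty wells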)
[8] = liver-stage malaria parasite growth inhibition, primary screen, cell-based, HepG2, luciferase luminescence, HepG2 viability (AID 624349; in the data active = parasite load remaining mostly below about 12%, no sharp cut-off; inactive = mostly above about 10%;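 also: 100% = mean of DMSO negative control wells on the same plate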); details: P. berghei liver stage in HepG2, luciferase luminescence, concentration not given here; parasite load remaining: stronger effect = lower value; viability: measured here: HepG2 viability without parasites
[9] = growth inhibition of DIPG glioma cells, dose response, cell-based, SU-DIPG-XVII, MIPE5.0, CellTiter-Glo, qHTS (AID 1347060; cut-off not given, nearly all actives have AC50 up to about 26 µM;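 also: cells exposed to compound for 48 hours before viability readout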); details: SU-DIPG-XVII viability, CellTiter-Glo ATP luminescence
[10] = viability loss in pontine glioma line – cell-based, SU-DIPG-XXV, MIPE5.0, CellTiter-Glo, qHTS, dose response (AID 1347065; cut-off not given, nearly all actives have AC50 up to about 26 µM;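 also: cells exposed to compound for 48 hours before ATP readout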); details: CellTiter-Glo ATP luminescence
[11] = SU-DIPG-XXV glioma cell viability, MIPE5.0 library, qHTS (AID 1347068; cut-off not given, nearly all actives have IC50 up to about 30 µM;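 also: cells exposed to compound for 48 hours before viability readout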)
[12] = sensitizers of A549 cells to miR-34 induction, primary screen, imaging, A549 dox-inducible miR-34, nuclei and caspase counts (AID 1347080;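 active = compounds whose cell count with miR-34 switched on is under 0.7 times the count with it off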); details: A549 miR-34 inducible, Hoechst nuclei count, 48 h
[13] = MELAS cybrid survival, CellTiter-Glo 48 h, stronger effect = higher value
[14] = Rieske KO mouse fibroblast survival, CellTiter-Glo 72 h

Row | SMILES | liver cell % of control [1] | parasite % of control [1] | percent of negative control (+Dex) [2] | z-score [2] | z-score [3] | z-score [4] | EGFP object count [5] | EGFP/DsRed ratio [5] | fraction signal [6] | z-score [7, 13] | z-score [7, 14] | parasite load remaining [8] | viability [8] | AC50 [9] | AC50 [10] | IC50 [11] | fold change ([12]; stronger effect = lower value, cell number ratio, induced over uninduced) | fold change ([12]; measured here: relative caspase fold change +Dox/-Dox) | cell count ([12]; measured here: total cells with miR-34 induction, stronger effect = lower value) | cell count ([12]; measured here: total cells without miR-34 induction)
1 | Nc1ncnc2occ(-c3ccc(NC(=O)Nc4cccc(C(F)(F)F)c4)cc3)c12 | 49.9% | 10.9% (inactive) | 66.5% (active) | -3 | -0.335 (inactive) | -1.22 (inactive) | 3.5 | 0.146 (inactive) | -0.016 (inactive) | -0.197 (inactive) | -0.452 |  |  |  |  |  |  |  |  | 
2 | CN(c1ccc(NC(=O)Nc2ccc(OC(F)(F)F)cc2)cc1)c1ccnc(Nc2cccc(S(N)(=O)=O)c2)n1 | 58.3% | 13.1% (inactive) | 81.5% (inactive) | -0.645 | 1.04 (inactive) | -1.34 (inactive) | 7.5 | 0.0983 (inactive) | -0.001 (inactive) | -1.15 (inactive) | 0.249 |  |  |  |  |  |  |  |  | 
3 | Nc1ncnc2occ(-c3ccc(NC(=O)Nc4cc(C(F)(F)F)ccc4F)cc3)c12 | 62.2% and 49.5% | 12.5% (inactive) and 10.2% (inactive) | 62.5% (inactive) and 72.5% (inactive) | -4.27 and -2.6 | -0.79 (inactive) and 0.505 (inactive) | 0.268 (inactive) and -0.714 (inactive) | 2 and 1 | 0.017 (inactive) and 0.0224 (inactive) | -0.0025 (inactive) and -0.0215 (inactive) | 0.841 (inactive) and 3.25 (active) | -0.123 and -0.164 |  |  |  |  |  |  |  |  | 
4 | O=C1NC(=O)C(c2c[nH]c3ccccc23)=C1c1c[nH]c2ccccc12 | 97.5% | 26.7% (inactive) | 98% (inactive) | -0.485 |  |  | 22.5 | 0.273 (inactive) | -0.0025 (inactive) |  |  | 50.4% (inactive) | 162% | 11.8 µM (active) | 18.6 µM (active) | 18.6 µM (active) | 1.26 (inactive) | 0.968 | 5130 | 4070
5 | COc1ccc(-c2nn3ncccc3c2-c2ccnc(Nc3ccc(Cl)c(C(F)(F)F)c3)n2)cc1 | 101% | 87.8% (inactive) | 98% (inactive) | 0.34 | -1.15 (inactive) | -0.74 (inactive) | 2.5 | 0.0806 (inactive) | -0.0025 (inactive) | 1.48 (inactive) | -0.347 |  |  |  |  |  |  |  |  | 
6 | COc1cccc(-n2ncc3c(N/N=C/c4ccc(C(=O)NCCN(C)C)cc4)ncnc32)c1 | 77.1% | 68.4% (inactive) | 104% (inactive) | 0.67 | -0.295 (inactive) | 0.961 (inactive) | 7 | 0.117 (inactive) | -0.0045 (inactive) | -0.557 (inactive) | 0.745 |  |  |  |  |  |  |  |  | 
7 | Nc1ncc(-c2cccc(S(N)(=O)=O)c2)c2scc(-c3ccc(F)c(Cl)c3)c12 | 86.2% | 63% (inactive) | 101% (inactive) | -0.045 | 0.425 (inactive) | 0.178 (inactive) | 7 | 0.225 (inactive) | -0.008 (inactive) | -0.767 (inactive) | -0.224 |  |  |  |  |  |  |  |  | 
8 | CCc1cccc(CC)c1/C=C/c1cncc(C(=O)NC)c1 | 170% | 99.3% (inactive) | 81% (inactive) | -0.295 | -0.265 (inactive) | 0.127 (inactive) | 4.5 | 0.156 (inactive) | -0.0125 (inactive) | 1.32 (inactive) | -0.269 |  |  |  |  |  |  |  |  | 
9 | NS(=O)(=O)c1ccc(N=Nc2c(O)[nH]c3ccc(C(=O)NCCCn4ccnc4)cc23)cc1 | 94% | 116% (inactive) | 83% (inactive) | -0.125 | 0.195 (inactive) | 0.038 (inactive) | 6 | 0.239 (inactive) | -0.0065 (inactive) | -0.0137 (inactive) | -0.000813 |  |  |  |  |  |  |  |  | 
10 | FC(F)(F)c1ccc(-c2nn3ncccc3c2-c2ccnc(Nc3ccc4c(c3)OCCO4)n2)cc1 | 105% | 77.8% (inactive) | 110% (inactive) | 0.735 | -0.48 (inactive) | 0.358 (inactive) | 5 | 0.479 (inactive) | 0.001 (inactive) | 0.512 (inactive) | 0.23 |  |  |  |  |  |  |  |  | 
11 | O=C1Nc2ccc(I)cc2/C1=C\c1cc(Br)c(O)c(Br)c1 | 86.2% | 77.5% (inactive) | 92% (inactive) | -0.355 | 1.3 (inactive) | 0.587 (inactive) | 1 | 0.0402 (inactive) | -0.0105 (inactive) | 0.405 (inactive) | -0.253 |  |  |  |  |  |  |  |  | 
12 | COc1cccc(-c2c[nH]c3c(N/N=C/c4ccncc4)ncnc23)c1 | 72.3% | 30.4% (inactive) | 129% (inactive) | -0.36 | -0.245 (inactive) | -1.59 (inactive) | 4 | 0.121 (inactive) | 0.002 (inactive) | -0.187 (inactive) | 0.000787 |  |  |  |  |  |  |  |  | 
13 | O=C(NCC1CC1)c1ccc(-c2cccc(C(=O)NC3CC3)c2)cc1 | 164% | 130% (inactive) | 91.5% (inactive) | 1.28 | -0.465 (inactive) | 1.36 (inactive) | 4.5 | 0.0862 (inactive) | 0 (inactive) | -0.117 (inactive) | -0.418 |  |  |  |  |  |  |  |  | 
14 | COc1cccc(-n2nc(C)c3c(N/N=C(\C)c4ccncc4)ncnc32)c1 | 114% | 124% (inactive) | 100% (inactive) | 0.765 | 0.74 (inactive) | -0.201 (inactive) | 2 | 0.0826 (inactive) | -0.0005 (inactive) | -0.775 (inactive) | -0.494 |  |  |  |  |  |  |  |  | 
